# From the supplement of paper PMC6555819
# Tested on: PPARg:RXRa 270nM:90nM, anti-RXR (NR concentration 270 nM, RXRa partner concentration 90 nM)
# Assay: PBM binding z-score (relative to random genomic background probes); higher = stronger binding; sequences stand for … in GC…GCGATTGACAGCGTAGAATGAAGG
# Outline: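 Each nuclear receptor dimer, without ligand, was incubated for 1 h on custom Agilent 4×180K protein-binding microarrays. Binding was detected with antibodies against each partner (one per run), and scanned fluorescence was regression-normalized. The binding z-scores are referenced to random human genomic background probes.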
row,Sequence,PBM binding z-score
1,CGTCCAAGGCCAAGGTCAGTGAAAGAGACTCGAA,0.725
2,CCGACTGGGCCAAGGTTACCATAACGCACAGCCA,2.37
3,AGTCATAGTTCAGGACGAGGTAACGTAAAGCACG,1.53
4,CGAACTAGGTCAAGGACAGTTAATCTCCGCACGC,6.38
5,ATCTCTAGGTAAAAGCTCAGTGAATCCCGAGGAT,2.55
6,CGTCCAAGGTCGATGCTAGGTCAGTGAAAGCATT,0.529
7,CGTCCAAGGTCAATGCTAGGTCAGTCAAAGCATT,4.84
8,TCTTGTAGATCATTAGAGGTTAAGAAAGTGCGCT,1.81
9,CGAACGAGGGCATGATTTGATAGCAAATGCCGAT,0.441
10,CGGCCTAGGTCAGGGCCAGTATAGGAGGAACGTT,0.462
11,CAAACTAGGTCACAGAGGTCATAGTCCGTGCGTA,8
12,GCTAGCAGGCCATTTGGGTCATTCAATGACGGGC,0.233
13,CCTAATGGGCCAAGGTCATTGATCAGTCAAAGCA,3
14,GCGACTGGGGCATCAGCAGATTACCATAACTTAA,0.488
15,TCTCGGAGGACACGAAGGTCCGAGCTTTCCAGAG,0.645
16,ACAGACAGATGAGTGAAGGTAACTCAGCTGGACG,0.561
17,CCTTACGGGTCACTCCAGGTAATAGCATCGGAGT,3.97
18,CCTACTGGCCCAAAAAGGTCATTGATGCCGATAA,2.89
19,CGAACTAGGTCAGAAGAGGACAGTGAAGGATGAT,4.62
20,ATACCAAGGTGATCGTGAGGTCGTGGATACTAAC,0.784
21,TGTCACAGTTCAAAGGTAACGTAAGTATCCACAC,4.67
22,ATCTCTAGGTAAAGATAATTCAGTGAATGCAAAT,0.48
